# Reference: PubChem BioAssay AID588342 (National Center for Advancing Translational Sciences (NCATS), 2011)
# About 25,000 (6.9%) of roughly 360,000 compounds were called active. Roughly 9% stayed inconclusive and do not appear here. Calls come from the whole dose curve; as a rule, active = well fitted inhibition curve with a large enough effect; inconclusive = small, poorly fitted or top-dose-only effect; inactive = flat fitted curve, though single readings scatter. The sample as a whole holds a higher share of actives than the screen did.
# Target: Luciferin 4-monooxygenase (Photinus pyralis) (UniProt P08659)
# Sequence (P08659 whole entry, looked up): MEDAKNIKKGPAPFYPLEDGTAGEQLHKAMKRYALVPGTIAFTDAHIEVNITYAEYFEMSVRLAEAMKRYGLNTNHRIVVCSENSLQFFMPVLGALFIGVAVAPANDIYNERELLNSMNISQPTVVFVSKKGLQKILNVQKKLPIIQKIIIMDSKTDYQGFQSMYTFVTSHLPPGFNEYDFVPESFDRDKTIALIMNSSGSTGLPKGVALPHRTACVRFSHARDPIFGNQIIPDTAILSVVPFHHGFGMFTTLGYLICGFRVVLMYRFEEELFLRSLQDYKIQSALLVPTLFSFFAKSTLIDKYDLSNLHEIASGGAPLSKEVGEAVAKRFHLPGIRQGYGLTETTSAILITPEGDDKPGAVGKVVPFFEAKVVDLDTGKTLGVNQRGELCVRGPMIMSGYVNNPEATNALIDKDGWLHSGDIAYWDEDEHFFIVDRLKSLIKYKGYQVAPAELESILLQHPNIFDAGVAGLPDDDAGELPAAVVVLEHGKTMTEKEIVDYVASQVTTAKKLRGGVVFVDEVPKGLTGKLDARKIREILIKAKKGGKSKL
# Test: qHTS profiling assay for firefly luciferase inhibitor/activator using purifed enzyme and Km concentrations of substrates (counterscreen for miR-21 project); note: nearly all actives have a fitted effect of over 55% in size;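 for activity change, negative = inhibition: plate controls were vehicle for no effect and reference inhibitor for full effect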
# Details: purified FLuc, luminescence inhibition; series mostly up to 57.5 µM; activity change, negative = inhibition: at the top concentration
# How it was run: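 Biochemical qHTS of compounds, final roughly 60 µM downward over six points, against 10 nM purified firefly luciferase using Km concentrations of substrates (10 uM D-luciferin, 10 uM ATP) in Tris acetate pH 7.5 buffer; luminescence output.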
# Potency is the fitted concentration of half-maximal effect.
SMILES,"activity change, negative = inhibition",Potency
COc1cccc(NC(=O)c2ccccc2SC)c1,-17.2% (inactive),–
Cc1cc2c(=O)n(C)c(SCC(=O)c3cc4ccccc4o3)nc2s1,4.57% [at 2.3 µM] (inactive),–
COc1ccc(-n2c(=O)c3ccccc3n(Cc3ccccc3Cl)c2=O)cc1,-3.28% (inactive),–
CC(CNC(=O)c1nnc(Cc2cccc(F)c2)o1)c1ccccc1 (stereo not given),-1.56% (inactive),–
Cc1cc(NC(=O)c2cnn3cccnc23)n(-c2ccccc2)n1,3.79% (inactive),–
COc1cc(OC)cc(C(=O)Nc2cc3nn(-c4ccccc4)nc3cc2Cl)c1,–,5.36 µM (active)
Cc1ccc(OCCOc2cccc(/C=N/NC(N)=O)c2)cc1,-15.1% (inactive),–
COc1ccc(C(=O)Nc2ccc(N3CCC(C)CC3)cc2)cc1Br,-1.07% (inactive),–
Cc1ccc(SCC(=O)Nc2ccc3c(c2)OCCO3)cc1,–,6.75 µM (active)
S=C(Nc1ccc(Br)cc1Cl)NC1CCN(Cc2ccccc2)CC1,0.728% (inactive),–
Cc1c(C(=O)Nc2cccc(Cl)c2)cn2c(nc3ccccc32)c1C#N,0.605% (inactive),–
COC(=O)c1ccc(CSc2nc3ccccc3c(=O)n2-c2cccc(OC)c2)o1,1.87% (inactive),–
CC(=O)Nc1nc(N(C)C)nc(N(C)C)n1,–,26.9 µM (active)
CC(C)c1cc(C(=O)N/N=C/c2ccoc2)c(O)c(C(C)C)c1,5.96% (inactive),–
CC(C)(C)c1nnc(N/N=C/c2ccc(O)cc2)n(N)c1=O,–,13.5 µM (active)
COc1cccc(OCc2cc(C(=O)N3CCN(C(=O)c4ccco4)CC3)no2)c1,–,12 µM (active)
CCOC(=O)c1oc2ccccc2c1NC(=O)c1cccs1,13.2% (inactive),–
COc1ccccc1-c1noc(CSc2nc(C)cc(=O)[nH]2)n1,-15.8% (inactive),–
CC(=O)Nc1cccc(-c2cnc3ccccc3n2)c1,–,12 µM (active)
CC1(C)CC(=O)C=C(c2ccc(Cl)c(C(F)(F)F)c2)C1,-1.98% (inactive),–
Cc1cc(O)c(C(c2ccccc2)N2CCN(c3ccccc3F)CC2)c(=O)n1Cc1ccco1 (stereo not given),-13.9% (inactive),–
O=C(NCCCO)C(=O)Nc1c2c(nn1-c1ccccc1)CSC2,-8.71% (inactive),–

SMILES,"activity change, negative = inhibition",Potency
COc1ccc(CCNCc2c(C(=O)O)c(C)n(Cc3cccc(C)c3)c2C)cc1OC,-0.123% (inactive),–
Cc1cc(N=Nc2ccc3ccccc3c2)ccc1O,–,1.35 µM (active)
O=C(O)c1ccc2c(=O)n3c(nc2c1)/C(=C/c1ccc(Cl)c([N+](=O)[O-])c1)CC3,0.928% (inactive),–
CO[C@H]1[C@@H]2C=CO[C@@H](O[C@H]3O[C@@H](CO)[C@H](O)[C@@H](O)[C@@H]3O)[C@@H]2[C@@]2(CO)O[C@@H]12,0.484% (inactive),–
CCOC(=O)c1sc(NC(=O)C(CC)Sc2nccn2C)nc1C (stereo not given),4.46% (inactive),–
CCn1c2ccccc2c2cc(NC(=O)COc3ccc(C)cc3C)ccc21,-11.2% (inactive),–
CCOC(=O)c1ccc(N2C(=O)c3n[nH]c(C)c3C2c2ccc(O)c(OC)c2)cc1 (stereo not given),6.1% (inactive),–
COc1ccc(NC(=O)N2CCCC2C(=O)NCc2ccccc2Cl)cc1 (stereo not given),-4.96% (inactive),–
Cc1cc(C)cc(OCC(=O)Nc2ccc(N3CCOCC3)cc2N2CCOCC2)c1,1.89% (inactive),–
Cc1nc(Cl)cc(N/N=C/c2ccccc2)n1,–,16.9 µM (active)
CCOc1ccc(NC(=S)N2CCC(NC(=O)c3ccccc3)CC2)cc1,0.225% (inactive),–
CCn1nccc1C(=O)Nc1ccc(Cl)c(Cl)c1,–,21.3 µM (active)
CCOc1ccc(NC(=O)c2cnn(-c3ccccc3)c2-n2cccc2)cc1,-19.4% (inactive),–
Cc1ccc(/C=C2\SC(=S)N(CCC(=O)Nc3ccc(O)cc3)C2=O)cc1,-1.73% (inactive),–
c1ccc2sc(NN=C3CCCC3)nc2c1,–,2.69 µM (active)
CCCN1CN=C(NS(=O)(=O)c2ccc(NC(C)=O)cc2)NC1,0.883% (inactive),–
O=C(c1ccccc1)N1CCN(c2ccc([N+](=O)[O-])c(NCc3ccco3)c2)CC1,0.947% (inactive),–
COc1ccc([N+](=O)[O-])cc1NC(=O)c1ccc(N(Cc2ccccc2C)S(C)(=O)=O)cc1,-1.17% (inactive),–
O=S(=O)(c1ccc2nc(N3CCN(c4cccc(Cl)c4)CC3)ccc2c1)N1CCCCC1,0.918% (inactive),–
Cc1ccsc1/C=C1\SC(N2CCOCC2)=NC1=O,–,10.7 µM (active)
COc1ccc(C(=O)CC(=O)c2ccc(C)cc2)c(O)c1,–,21.3 µM (active)
O=C(Nc1ccc(Br)cn1)c1ccc([N+](=O)[O-])cc1Cl,–,13.5 µM (active)

SMILES,"activity change, negative = inhibition",Potency
CC(=O)Nc1ccc(NC(=O)[C@@H](NC(=O)c2cccc(C)c2)C(C)C)cc1,0.122% (inactive),–
O=C(Nc1ncccc1O)c1ccc(S(=O)(=O)N2CCCCCC2)cc1,-4.16% (inactive),–
CC(C)CC(=O)N1CCN(Cc2ccccc2Br)CC1,1.19% (inactive),–
CC(/C=C/c1ccco1)=N/NC(=O)C1COc2ccccc2O1 (stereo not given),-20.5% (inactive),–
CCOc1ccc(OCC)c(NC(=O)c2c(C)nn(-c3ccccc3)c2-n2cccc2)c1,-3.33% (inactive),–
Cc1ccc(-c2cc(-c3coc4ccccc4c3=O)c3c(n2)-c2cc(Cl)ccc2OC3)cc1,-1% (inactive),–
N#Cc1c(N)nc2c3c(sc(=N)c2c1N)NC(=O)CC3c1ccccc1Cl (stereo not given),-1.08% (inactive),–
Cc1cccc(NC(=O)c2ccccc2NC(=O)C(C)(C)C)n1,12.6% (inactive),–
N#Cc1ccc(-c2nc3cc(C#N)c(C#N)cc3nc2-c2ccccc2)cc1C#N,2.4% (inactive),–
NC(=O)Cn1nc([N+](=O)[O-])nc1Oc1ccc(Br)cc1,-0.728% (inactive),–
Cc1ccc2occ(/C=N/NC(=O)c3ccccc3C)c(=O)c2c1,-16.4% (inactive),–
CCOC(=O)CCNC(=O)N1CCCC(C(=O)c2ccccc2SC)C1 (stereo not given),-2.33% (inactive),–
COC(=O)c1ccc(NC(=O)C(C)N2C(=O)c3ccccc3C2=O)cc1 (stereo not given),-2.02% (inactive),–
COc1ccc(C(=O)NC(=S)NNC(=O)c2c(-c3ccccc3)noc2C)cc1,-0.585% (inactive),–
O=C(/C=C\NCC(=O)c1ccccc1)c1ccccc1,–,12 µM (active)
CCOc1ccccc1C(=O)NCc1ccc2c(c1)CCN2C(=O)c1ccc(F)cc1,-15% (inactive),–
COc1ccc(C2C(=O)N(C3CCCCCC3)CC(=O)N2CCc2ccc(Cl)cc2)cc1OC (stereo not given),1.16% (inactive),–
Cc1ccc(N(C)C(=O)C2CCN(S(=O)(=O)c3ccc4c(c3)CCCN4C(=O)C3CCC3)CC2)cc1,-2.8% (inactive),–
Cc1ccc(C)n1-c1nnc(N2CCC(C(=O)NCc3ccc(F)cc3)CC2)s1,-3.4% (inactive),–
O=C(COC(=O)CNC(=O)C1CCCCC1)Nc1cccc(F)c1,3.66% (inactive),–
CCOc1ccc2oc(=O)cc(CN3CCN(C(=O)c4ccc(F)cc4)CC3)c2c1,-5.98% (inactive),–
COc1cc(/C=N/NC(=O)CCc2n[nH]c(=O)[nH]c2=O)ccc1O,-13.2% (inactive),–

SMILES,"activity change, negative = inhibition",Potency
C/C(=N\NC(=O)COc1c(C)cccc1C)c1cccs1,6.97% (inactive),–
COc1ccc(NC(=O)Nc2ccc3nsnc3c2)cc1,–,6.75 µM (active)
CCCCn1c(N)c(N(CCC(C)C)C(=O)COC(=O)c2ccc(CC)cc2)c(=O)[nH]c1=O,-0.0866% (inactive),–
COc1ccccc1N1CCN(C(=O)CSc2ncnc3c2cnn3-c2ccc(C)c(C)c2)CC1,–,8.49 µM (active)
O=[N+]([O-])c1ccccc1NCc1ccccc1Cl,-11.8% (inactive),–
CNC(=O)c1ccc(-c2nc(CN3CCc4ccccc43)c(C)o2)cc1,-0.293% (inactive),–
COc1ccc(OCc2ccc(-c3nc(C#N)c(N4CCN(c5ccccc5)CC4)o3)o2)cc1,-2.48% (inactive),–
Cc1cccc(-n2ncc(Cl)c(Cl)c2=O)c1,0.614% (inactive),–
COc1ccc(-c2nc3ccccc3c(=O)n2CCc2ccc(O)cc2)cc1,–,21.3 µM (active)
COc1ccccc1OCC(=O)Nc1nnc2n1CCS2,-1.03% (inactive),–
COc1ccccc1Nc1nc(N)nc(N)c1S(=O)(=O)c1ccccc1,-2.45% (inactive),–
Cc1cc(Cl)c2oc(C(=O)NC(C)c3ccncn3)c(C)c2c1 (stereo not given),2.44% (inactive),–
Cn1c(=O)c2c(-c3cccc(Br)c3)c(C#N)c(N)nc2n(C)c1=O,-1.7% (inactive),–
COC(=O)/C=C/C(=O)NCc1ccco1,-0.0929% (inactive),–
COc1ccc(OC)c(-c2noc(N3CCN(c4cc(Cl)ccc4C)CC3)n2)c1,2.18% (inactive),–
Cc1ccc(OC(=O)CCC(=O)Nc2ccc(Br)cc2)cc1,5.41% (inactive),–
CCN(CC)S(=O)(=O)c1ccc(Cl)c(C(=O)NCCN2CCOCC2)c1,-0.0874% (inactive),–
CC(=O)Nc1ccccc1NC(=O)c1cc(C)cc(C)c1,3.27% (inactive),–
COc1ccccc1CN1CCC(CNC(=O)c2cnn(-c3cccc(Cl)c3)c2C2CCN(C(=O)OC(C)(C)C)CC2)CC1,-2.61% (inactive),–
Cc1cc(C)nc(SCc2nnc(SCC(=O)Nc3ncc(C)s3)n2Cc2ccco2)n1,-1.43% (inactive),–
CCn1nc(C(=O)NNC(=O)C2CSC3(C)CCC(=O)N23)c2ccccc2c1=O (stereo not given),2.68% (inactive),–
COc1cccc(N(CC(=O)NC2CCCC2)C(=O)CCCC(=O)Nc2ccccn2)c1,0.401% (inactive),–

SMILES,"activity change, negative = inhibition",Potency
Cc1ccnc(N2C(=O)c3ccc([N+](=O)[O-])cc3C2=O)c1,-0.44% (inactive),–
CN(Cc1cnccn1)C(=O)c1cc(COc2cccc(C(F)(F)F)c2)on1,-18.1% (inactive),–
Cc1ccc(-c2nnc(Nc3cccc(Br)c3)c3ccccc23)cc1S(=O)(=O)NCC1CCCO1 (stereo not given),-10.7% (inactive),–
CCn1c(CNC(=O)C23CC4CC(CC(C4)C2)C3)nnc1SCC(=O)Nc1ccc(OC)cc1,2.85% (inactive),–
CO/N=C/CC(=O)c1ccc(OC)cc1,-0.488% (inactive),–
CC(=O)c1ccc2c(c1)c1ccccc1n2CC(C)C,-4.18% (inactive),–
CCOc1cc(C(=O)NCCc2csc3nc(-c4ccc(C)cc4)nn23)cc(OCC)c1OCC,6.07% (inactive),–
Cc1nc(NC(=O)c2ccc3c(c2)OCCO3)ccc1Br,–,1.51 µM (active)
CCCc1cc(=O)oc2c(C)c(OCC(=O)N3CCC(C(=O)O)CC3)ccc12,3.56% (inactive),–
c1ccc(-c2ccc(OCCN3CCOCC3)cc2)cc1,–,16.9 µM (active)
CCOc1ccc(S(=O)(=O)NCCC(=O)NCC2CCCO2)cc1 (stereo not given),2.24% (inactive),–
Cc1ccc2nc(NC(=O)c3nc(SCc4ccccc4F)ncc3Cl)sc2c1,1.12% (inactive),–
COc1ccccc1-c1cnn2c(N3CCOCC3)cc(C)nc12,–,6.01 µM (active)
Cc1ccc(OC(=O)c2cc3ccccc3o2)cc1,–,0.757 µM (active)
Cc1ccc(C(=O)O/N=C(\N)c2ccccn2)cc1Cl,–,0.169 µM (active)
COCCNC(=O)c1ccc2c(c1)N(Cc1cccc(Cl)c1)C(=O)c1ccccc1S2(=O)=O,2.89% (inactive),–
CCc1nc2nc(C)cc(Nc3ccc(F)c(Cl)c3)n2n1,7.42% (inactive),–
CCC1CCCCN1C(=O)Cn1c(=O)n(CCCCCC(=O)NCc2ccccc2)c(=O)c2sccc21 (stereo not given),-16.2% (inactive),–
CCCCCCNC(=O)CSc1nccn1Cc1ccccc1,-0.453% (inactive),–
O=[N+]([O-])c1ccc(F)cc1Oc1nc(-c2cccnc2)nc2ccccc12,3.95% (inactive),–
O=C(NCC(O)c1ccc([N+](=O)[O-])cc1)C1CCCCC1 (stereo not given),-1.1% (inactive),–
COC(=O)[C@]1(C)CCC[C@@]2(C)C3CC[C@]4(OC(C)=O)C[C@@]3(CCC21)CC4=NO (stereo not given in full),0.455% (inactive),–
